{"source": "PubChem BioAssay (EPA / NIEHS)", "note": "Several values for one entry are separate records, joined by “and”; a condition that tells them apart may be missing. Equal values may be shown once. Inconclusive results are not listed. Activity calls are given as the source filed them. The calls were made as follows: active = hit-call score of the fitted dose curve at least 0.9, where 1 is the maximum; inconclusive = response in the unintended direction; inactive = score below 0.9."}
{"target": "Cellular tumor antigen p53 (Homo sapiens) (UniProt P04637)", "sequence (P04637 whole entry, looked up, the tested form may be a part)": "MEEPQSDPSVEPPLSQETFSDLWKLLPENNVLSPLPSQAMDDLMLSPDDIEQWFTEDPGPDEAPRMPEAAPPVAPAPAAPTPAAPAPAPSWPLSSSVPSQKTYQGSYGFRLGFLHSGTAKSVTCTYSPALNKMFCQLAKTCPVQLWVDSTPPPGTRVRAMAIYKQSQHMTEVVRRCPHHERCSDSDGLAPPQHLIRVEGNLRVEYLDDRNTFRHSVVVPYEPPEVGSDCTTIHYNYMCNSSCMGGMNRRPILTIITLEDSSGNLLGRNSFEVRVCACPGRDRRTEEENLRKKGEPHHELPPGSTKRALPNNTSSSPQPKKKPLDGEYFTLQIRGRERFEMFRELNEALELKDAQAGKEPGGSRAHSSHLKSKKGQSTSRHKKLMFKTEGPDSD", "assay": "TOX21_p53_BLA_p4_ratio: Tox21 HCT-116 p53 Agonism Beta-lactamase Assay, Ratio, Phase 4 (AID 2283601)", "text": "TOX21_p53_BLA_p4 is a cell-based, single-readout assay that uses HCT116, a human intestinal cell line, […] in a 1536-well plate.TOX21_p53_BLA_p4_ratio is an assay readout measuring reporter gene via receptor activity and designed using inducible reporter (beta lactamase induction) detected with GAL4 b-lactamase reporter gene. The signal is derived from the ratio of cleaved (ch2) to uncleaved (ch1)reporter gene substrate used as the measure of target activity.Data from the assay component TOX21_p53_BLA_p4_ratio was analyzed into 1 assay endpoint. This assay endpoint, TOX21_p53_BLA_p4_ratio, was analyzed in the positive analysis fitting direction relative to DMSO as the negative control and baseline of activity. Using a type of inducible reporter, gain-of-signal activity can be used to understand changes in the reporter gene as they relate to the gene TP53. Furthermore, this assay endpoint can be referred to as a primary readout, because this assay has produced multiple assay endpoints where this ratio serves a reporter gene function to understand target activity. To generalize the intended target to other relatable targets, this assay endpoint is annotated to the DNA binding intended target family, where the subfamily is tumor suppressor.\nThawing Method: Place 14 mL of pre-warmed thaw medium into a 15 mL of conical tub. Remove the vial of cells to be thawed from liquid nitrogen and thaw rapidly by placing at 37C in a water bath with gentle agitation for 1-2 minutes. Decontaminate the vial by wiping with 70% ethanol before opening in a biological safety cabinet. Transfer the vial contents drop-wise into 14 mL of thaw medium in a sterile 15-mL conical tub. Centrifuge cells at 900 rpm for 4 minutes and resuspend in thaw medium. Transfer contents to the T75 tissue culture flask containing Thaw Medium and place flask in a humidified 37C/5% CO2 incubator. Switch to growth medium at first passage.Propagation Method: Aspirate medium, rinse once in DPBS, add 0.25% Trypsin/EDTA and swirl to coat the cell evenly. Add an equal volume of Growth Medium to inactivate Trypsin after 2-3 minutes incubation at 37C. Centrifuge cells at 900 rpm for 4 minutes and resuspend in growth medium. Cell should be passage or fed at least twice a week.Assay Protocol: Harvest cells from culture in growth medium and resuspend in assay medium. 2.2 Dispense 4000 cells/5 uL/well into 1536-well black/clear bottom plates using a Multidrop dispenser. After the cells were incubated at 37C for 5 hours, 23 nL of compounds dissolved in DMSO were transferred to the assay plate by a PinTool resulting in a 217-fold dilution. Incubate the plates for 16 hours at 37C, 5% CO2. Add 1 uL of 6X LiveBLAzer FRET B/G (CCF4-AM) Substrate Mixture to each well using a BioRAPTR dispenser and incubate the plates at room temperature for 2 hours. Measure fluorescence intensity at 460 and 530 nm emission and 405 nm excitation by an Envision detector. Data is expressed as the ratio of 460nm/530nm emissions. Add 4 uL of Cell-titer Glo to each well using BioRAPTR and incubate the plates at room temperature for 2 hours. Measure fluorescence intensity by a VewLux plate reader."}
{"smiles": "Nc1ccc(S(=O)(=O)Nc2nccs2)cc1", "outcome": "inactive"}
{"smiles": "C#C[C@]1(O)CC[C@H]2[C@@H]3CCc4cc(OC)ccc4[C@H]3CC[C@@]21C", "outcome": "inactive"}
{"smiles": "CC(Cc1ccc(O)c(O)c1)C(C)Cc1ccc(O)c(O)c1", "note": "(configuration not stated)", "AC50": "75.5 µM (active)"}
{"smiles": "O=C(OCCOCCOCCOC(=O)c1ccccc1)c1ccccc1", "outcome": "inactive"}
{"smiles": "CCc1ccc(C(c2ccc(CC)cc2)C(Cl)Cl)cc1", "outcome": "inactive"}
{"smiles": "Cc1ccc(S(=O)(=O)NCl)cc1", "outcome": "inactive"}
{"smiles": "OC[C@@H](O)[C@@H](O)[C@H](O)[C@@H](O)CO", "outcome": "inactive"}
{"smiles": "FC(F)(F)C(F)(F)C(F)(F)C(F)(F)CCI", "outcome": "inactive"}
{"smiles": "CCCCCCOC(=O)c1ccccc1", "outcome": "inactive"}
{"smiles": "CCC(=O)OCCc1ccccc1", "outcome": "inactive"}
{"smiles": "Nc1cc(Cl)c(N)c(Cl)c1", "outcome": "inactive"}
{"smiles": "CC/C=C\\CCOC(=O)c1ccccc1", "outcome": "inactive"}
{"smiles": "CC(CCl)OP(=O)(OC(C)CCl)OC(C)CCl", "note": "(configuration not stated)", "outcome": "inactive"}
{"smiles": "CCCCCCCCCCCCCCCC[N+](C)(C)Cc1ccccc1", "AC50": "42.3 µM (active) and 43.4 µM (active)"}
{"smiles": "c1ccc(B(c2ccccc2)c2ccccc2)cc1", "outcome": "inactive"}
{"smiles": "Cc1cc(C)cc(O)c1", "outcome": "inactive"}
{"smiles": "CCN(CC)c1ccc2c(C)cc(=O)oc2c1", "AC50": "41.6 µM (active) and 36 µM (active)"}
{"smiles": "O=C(C=Cc1ccccc1)OCC=Cc1ccccc1", "outcome": "inactive"}
{"smiles": "CCCCNc1ccccc1", "outcome": "inactive"}
{"smiles": "O=S(=O)(O)c1ccc2ccccc2c1", "outcome": "inactive"}
{"smiles": "CC/C=C\\CCOC(C)=O", "outcome": "inactive"}
{"smiles": "Nc1ccc([N+](=O)[O-])cc1O", "outcome": "inactive"}
{"smiles": "C1COCCN1", "outcome": "inactive"}
{"smiles": "COC(=O)C1CCC(C(=O)OC)CC1", "note": "(configuration not stated)", "outcome": "inactive"}
{"smiles": "Oc1ccc(Nc2ccccc2)cc1", "outcome": "inactive"}
{"smiles": "CN(C)Cc1ccccc1O", "outcome": "inactive"}
{"smiles": "CNC(=S)NC", "outcome": "inactive"}
